# From PubChem
# A selection: hits, their analogues and other compounds. The true share with any hit is near 2.1%.
# MsrA inhibitor = inhibits bovine methionine sulfoxide reductase A; purified bovine MsrA, absorbance read-out; inhibition, % at 15.5 µM; hit rate 0.75% among 360,000; AID 651718; in the data active = inhibition above about 4.5%;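 also: 0% = vehicle wells with enzyme and 100% = reference inhibitor wells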
# ABCB6 inh MLPCN = inhibitors of human ABC transporter ABCB6; K562-ABCB6 porphyrin accumulation, flow cytometry, 1 h; stronger effect = lower value; Q9NP58; hit rate 0.19% among 360,000; fluorescence ratio to DMSO, % at 10 µM; AID 602162;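 active = fluorescence ratio to DMSO below 75%, the collection mean minus 3 SD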;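 also: signal is porphyrin accumulated inside mitochondria; 100% equals median channel fluorescence of DMSO control wells; lower ratio means ABCB6 inhibition with less porphyrin fluorescence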
# Target sequence (Q9NP58 whole entry, looked up): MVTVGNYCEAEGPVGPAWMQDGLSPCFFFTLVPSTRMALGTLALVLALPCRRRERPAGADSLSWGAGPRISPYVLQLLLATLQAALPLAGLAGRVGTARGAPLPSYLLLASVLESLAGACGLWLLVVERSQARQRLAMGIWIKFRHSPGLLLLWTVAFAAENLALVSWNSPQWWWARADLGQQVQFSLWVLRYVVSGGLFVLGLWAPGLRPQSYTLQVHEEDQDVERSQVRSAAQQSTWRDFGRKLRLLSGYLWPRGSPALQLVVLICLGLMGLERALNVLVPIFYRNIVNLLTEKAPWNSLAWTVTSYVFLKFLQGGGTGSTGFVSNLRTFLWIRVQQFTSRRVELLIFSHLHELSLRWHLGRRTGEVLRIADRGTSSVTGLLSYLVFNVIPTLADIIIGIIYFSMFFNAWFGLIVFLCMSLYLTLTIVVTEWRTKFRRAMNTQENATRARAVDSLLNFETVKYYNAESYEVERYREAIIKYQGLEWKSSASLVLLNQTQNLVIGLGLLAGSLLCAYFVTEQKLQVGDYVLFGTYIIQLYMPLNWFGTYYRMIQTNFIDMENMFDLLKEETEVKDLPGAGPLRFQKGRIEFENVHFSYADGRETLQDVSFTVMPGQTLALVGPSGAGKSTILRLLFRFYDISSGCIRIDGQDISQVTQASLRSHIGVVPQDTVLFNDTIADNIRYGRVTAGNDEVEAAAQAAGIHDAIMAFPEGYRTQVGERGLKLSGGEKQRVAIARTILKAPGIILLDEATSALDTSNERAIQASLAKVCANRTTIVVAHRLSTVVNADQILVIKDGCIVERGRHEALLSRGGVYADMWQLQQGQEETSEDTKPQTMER
# MsrA act = activators of bovine methionine sulfoxide reductase A; activation, % at 10.6 µM; purified bovine MsrA, absorbance read-out; AID 602163; hit rate 0.3% among 360,000; in the data active = activation above about 7.5%;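 also: 0% = vehicle and 100% = reference activator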
# SMARCA2 activ = activators of SMARCA2 function; MG213 cells, MMTV-luciferase reporter, dexamethasone, overnight; hit rate 1% among 370,000; activation, % at 9.1 µM; in the data active = activation above about 7.8%;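 also: 0% = vehicle wells and 100% = reference activator wells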
# Starred values were filed as active, the others as inactive; i = inactive; / = no result given.
SMILES,MsrA inhibitor,ABCB6 inh MLPCN,MsrA act,SMARCA2 activ
CCOc1ccc(Cn2ccnc2)cc1[N+](=O)[O-],1.0,96.0,-0.8,12.6*
CS(=O)(=O)c1ccc2nc(NC(=O)c3cccs3)sc2c1,6.8*,97.0,-6.4,4.3
CC(=O)N1CCc2c(sc(NC(=O)C3CC3)c2-c2nc3ccccc3s2)C1,0.3,133.0,-3.4,1.4
O=C(O)c1cccc(Cn2c(Cl)c(/C=N/NC(=O)c3cccc(O)c3)sc2=O)c1,4.3,95.0,-10.9,3.2
O=C1C(Nc2ccccc2)=C/C(=N/S(=O)(=O)c2cccs2)c2ccccc21,/,109.0,-1.2,/
COC(=O)C(=CC(=CN(C)C)C=C(C(=O)OC)C(=O)OC)C(=O)OC,4.5*,100.0,-5.3,-4.2
C=CCn1c(Sc2nnc(C)s2)nc2c1c(=O)[nH]c(=O)n2C,0.7,68.0*,1.6,-3.5
N#Cc1c(/N=C/c2ccc(-c3ccccc3C(=O)O)o2)sc2c1CCCC2,2.7,99.0,-5.3,1.5
O=C(O)c1cccc(NS(=O)(=O)c2ccc(C3CCCCC3)cc2)c1,/,99.0,-3.1,/
CC(=O)Nc1cc2c3ccccc3ccc2c2ccccc12,0.5,74.0*,2.9,-2.2
COc1cccc(C(=O)NN/C(C)=C/C(=O)C(F)(F)C(F)(F)C(F)(F)F)c1,0.8,102.0,-3.8,9.5*
Clc1cccc(-c2cc3nc4c(c(N5CCOCC5)n3n2)CCCC4)c1,4.8*,99.0,-7.4,2.5
COCCCN(C(C)=O)c1nc(-c2ccc(OC)cc2)cs1,-0.1,72.0*,-3.2,-2.7
Cn1nc(-c2ccccn2)nc2c(=O)n(C)c(=O)nc1-2,0.2,106.0,58.6*,-11.9
CCCOc1cccc(C(=O)Nc2ccc(Br)cc2F)c1,0.9,97.0,-5.5,12.6*
Fc1ccc(NC(=S)NCc2ccccc2Cl)cc1,-1.2,62.0*,-1.7,-1.2
CCC(=O)N/N=C/c1ccc(-c2ccc([N+](=O)[O-])cc2)o1,2.0,99.0,-9.7,0.1
COc1cccc(OCC(=O)NN=C2c3ccccc3-c3ccccc32)c1,-0.5,44.0*,-11.5,-0.3
CCS(=O)(=O)c1ncc(Cl)c(C(=O)Nc2ccc(C)cc2)n1,-0.7,77.0,-8.1,-8.7
O=[N+]([O-])c1ccc(C=NN2CCNC2=S)o1,0.3,103.0,3.4,-3.6
Nc1[nH]c(N=NC(=O)c2ccccc2O)c2ccccc12,4.6*,99.0,-10.3,1.1
Cc1cc(C)c(NC(=O)CSc2cccc[n+]2[O-])c(C)c1,1.1,105.0,-1.9,-1.6
CN(C)S(=O)(=O)c1ccc(/C(O)=C2/C(=O)C(=O)N(CCN3CCCCC3)C2c2cccnc2)cc1 (centres undefined),4.9*,99.0,-1.1,1.5
COc1ccc(OC)c(Cc2nnc(CCC(=O)N3CCN(C4CCCC4)CC3)o2)c1,1.0,103.0,-2.8,7.8*
Cc1ccccc1C(=O)N/N=C/c1ccccn1,-0.3,99.0,-4.2,10.4*
SMILES,MsrA inhibitor,ABCB6 inh MLPCN,MsrA act,SMARCA2 activ
COc1cc(C(=O)N/C(=C\c2cn(C)c3ccccc23)C(=O)NCCCO)cc(OC)c1OC,4.7*,91.0,-10.5,-1.6
Nc1c(-c2ccc(Cl)cc2)cnc2c(-c3ccccc3)cnn12,-1.1,101.0,-5.0,7.9*
Clc1ccc(-n2c(SCc3cccc4ccccc34)nnc2-c2cccnc2)cc1,/,/,/,3.1
COc1ccc(C#CCN(C)/C(N)=N/C(=O)OCc2ccccc2)cc1,/,/,/,-3.6
Cc1ccc(N2C(=O)CCSC23C(=O)Nc2ccccc23)cc1 (centres undefined),0.2,98.0,-4.8,-0.3
C/C(=N/Nc1nc(C)cc(C)n1)c1ccc(Br)cc1,2.3,94.0,-1.6,-2.0
CC(C)CC(=O)NNC(=S)Nc1ccc(S(N)(=O)=O)cc1,2.3,101.0,-0.7,-4.9
CN1CCN(C2=C(NS(=O)(=O)c3ccccc3)C(=O)c3ccccc3C2=O)CC1,/,92.0,15.4*,/
CCS(=O)(=O)c1ncc(Cl)c(C(=O)Nc2ccc(S(=O)(=O)N3CCCC(C)C3)cc2)n1 (centres undefined),0.2,29.0*,0.2,-0.1
Nc1nc2ncccc2cc1C(=O)C1=C(c2ccccc2)Cc2ccccc21,/,/,/,-1.5
CCN(CC)c1nc(N)c([N+](=O)[O-])c(NCCO)n1,4.7*,107.0,-3.3,-1.5
O=C(N/N=C/c1sc(=O)[nH]c1-[n+]1ccccc1)c1ccccc1[O-],4.0,96.0,-6.2,-1.7
C=CCN1C(=O)[C@@H](CC(=O)NCc2cccc(C(F)(F)F)c2)[C@]2(C(=O)OC)CCCCC=C12,/,/,/,-2.1
COc1ccc(-c2cc(-c3nnc(SCC(=O)Nc4nccs4)n3N)[nH]n2)cc1,/,/,/,6.8
Cc1ccc(F)c(S(=O)(=O)NC(=O)C2(C)CCN2C(=O)Cc2ccc(C(C)(C)C)cc2)c1 (centres undefined),-0.7,99.0,-1.5,2.1
O=C1NC(=O)C(=CC=Cc2ccccc2)S1,4.6*,101.0,-7.3,-1.2
CCOC(=O)N1CCC(=NNC(=O)c2ccccc2F)CC1,-0.9,101.0,-1.2,11.1*
Cc1cc(N2C(=O)C(=O)/C(=C(/O)c3ccccc3)C2c2cccs2)no1 (centres undefined),1.3,90.0,-4.5,-1.6
COc1ccc(-c2cc(=O)c3c(O)cc(O)cc3o2)cc1,2.7,104.0,-1.1,7.9*
Cc1nn(-c2ccccc2)c(N)c1N=Nc1ccc2ccccc2c1,-0.5,103.0,-1.2,6.2
Cc1ccc(/C=N/NC(=O)c2ccc(OC3CCCC3)cc2)o1,4.6*,100.0,-5.0,-1.1
COc1ccc(C=NNC(=S)NN=Cc2ccc(OC)c(OC)c2)cc1OC,5.7*,84.0,1.2,-1.1
O=[N+]([O-])c1ccc(/C=C/c2ccncc2)cc1,2.4,98.0,-4.0,7.9*
COc1ccc(NC(=O)COC(=O)c2cc(OC)c(OC)c(OC)c2)c([N+](=O)[O-])c1,-0.3,94.0,-7.2,0.9
O=[N+]([O-])c1ccc(C=Nc2ccc(Cl)c([N+](=O)[O-])c2)s1,5.1*,103.0,2.5,3.7
SMILES,MsrA inhibitor,ABCB6 inh MLPCN,MsrA act,SMARCA2 activ
CCCCNC(=O)C[C@H]1C[C@@]2(C(=O)OC)C(=C[C@H](C3CCCC3)O[C@@H]2C)N(Cc2ccco2)C1=O,/,/,/,7.8*
COc1ccc(/C=C2\CCCCC2=O)cc1,0.4,99.0,-3.0,3.9
O=C(Nc1cccc(C(F)(F)F)c1)C1Cc2c(-c3ccco3)ccnc2O1 (centres undefined),0.5,97.0,-2.0,-2.7
O=C(O)c1ccccc1NS(=O)(=O)c1ccc(N/N=C/c2ccc(O)c(O)c2)c([N+](=O)[O-])c1,4.8*,100.0,-8.1,3.6
Cc1ccc(Cc2c(-c3ccc(Cl)cc3)nc3cc(C)ccn23)cc1,0.6,93.0,-11.4,7.8*
COc1ccc(N2CSC3=C(C#N)C(c4cc(OC)ccc4OC)CC(=O)N3C2)c(OC)c1 (centres undefined),/,74.0*,-2.3,/
COc1ccc(C=C2OC(=O)C(C(C)=O)=C2O)cc1,9.1*,101.0,-10.7,-2.2
